Test results reported in PubChem BioAssay AID1850 (Southern Research Specialized Biocontainment Screening …, 2009).
The whole screen tested about 310,000 compounds, of which about 1,000 (0.32%) were called active. Not all results are given here. Measured potencies and affinities stand elsewhere. Values without a mark were called inactive. No rule for the calls is given here.

Test: Inhibition of PhoP regulon, Salmonella typhi GFP reporter cells, confirmation, 4 h (AID 1850);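 also: 0% = induced wells with vehicle and 100% = uninduced wells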
Conditions: Salmonella Typhi PhoP-promoter GFP reporter, fluorescence, at 50 µM, stronger effect = higher value

Question: For `COc1ccc(C2CC(=O)c3c(ccc4ccccc34)N2)cc1OC` (stereo not drawn), which inhibition is on record?
Answer: 2.44%

Question: With `Cc1ncc(/C=C2\C(=O)Nc3ccccc32)[nH]1` as the molecule, how does the inhibition read?
Answer: -10.1%

Question: With `Cc1cccc(NC(=O)CSc2nc(=O)n3ccccc3n2)c1C` as the molecule, how does the inhibition read?
Answer: 4.11%

Question: With `Fc1ccc(Nc2nnc(C(F)(F)F)s2)cc1` as the molecule, how does the inhibition read?
Answer: -1.74%

Question: Which inhibition does the source give for `FC(F)(F)c1nnc(Nc2ccc(Cl)cc2)s1` here?
Answer: 13.5%

Question: Which inhibition does the source give for `Cc1ccc(C(=O)N/C(N)=N/c2nc3ccccc3o2)cc1` here?
Answer: -27.8%

Question: For `O=C(COC(=O)c1ccco1)NC(c1ccccc1)c1ccccc1`, which inhibition is on record?
Answer: -14.2%

Question: For `CN(CC(=O)O)S(=O)(=O)c1ccc2c(c1)NC(=O)CC(=O)N2`, which inhibition is on record?
Answer: 12.4%

Question: Which inhibition does the source give for `COc1ccccc1CN1C[C@@H]2C[C@@H](c3ccccc3C)N3CCC[C@@]23C1=O` here?
Answer: -4.27%

Question: Which inhibition does the source give for `COCCNc1nc(-c2cc(-c3ccccc3)on2)cc(C(C)C)n1` here?
Answer: -5.87%

Question: For `Cc1c(C(=O)Nc2c(N)nc(SCC(=O)NCC3CCCO3)[nH]c2=O)cccc1[N+](=O)[O-]` (stereo not drawn), which inhibition is on record?
Answer: -5.44%

Question: Which inhibition does the source give for `CCOC(=O)C1CCN(C(=S)NC2CC3C=CC2C3)CC1` (stereo not drawn) here?
Answer: 6.08%

Question: With `COc1ccc(-n2nc(C)cc2N)cc1` as the molecule, how does the inhibition read?
Answer: 4.84%

Question: With `COc1ccc(C(=O)NNC(=S)NC(=O)c2ccc(OC)cc2)cc1` as the molecule, how does the inhibition read?
Answer: 5.93%

Question: Which inhibition does the source give for `COc1ccc(C(=O)NNC(=S)NC(=O)c2ccc(Cl)cc2)cc1` here?
Answer: 4.94%

Question: With `COc1ccc(C(=O)NC(=S)NNC(=O)c2ccc(C)cc2)cc1` as the molecule, how does the inhibition read?
Answer: 18.1%

Question: For `Cc1cccc(C(=O)NNC(=S)NC(=O)c2ccccc2)c1`, which inhibition is on record?
Answer: 18.6%

Question: Which inhibition does the source give for `Cc1cccc(C(=O)NC(=S)NNC(=O)c2cccs2)c1` here?
Answer: -3.39%

Question: With `O=C(NNC(=S)NC(=O)c1cccs1)c1ccc(O)cc1` as the molecule, how does the inhibition read?
Answer: -3.75%

Question: For `Cc1ccc(CSc2nnc(-c3cccc(S(=O)(=O)N4CCOCC4)c3)n2CC(C)C)cc1`, which inhibition is on record?
Answer: 10.2%

Question: For `CCOC(=O)[C@@H]1CCNC[C@@H]1c1ccccc1`, which inhibition is on record?
Answer: -2.58%

Question: Which inhibition does the source give for `CCC(C)Sc1nnc(NC(=O)c2ccco2)s1` (stereo not drawn) here?
Answer: -2.84%

Question: For `CC(C)(C)c1ccccc1N=Cc1ccc2ccccc2n1`, which inhibition is on record?
Answer: -21.3%

Question: For `Cc1onc(-c2ccc(Cl)cc2)c1-c1ccnn1S(=O)(=O)c1cccc(C(F)(F)F)c1`, which inhibition is on record?
Answer: -8.24%

Question: Which inhibition does the source give for `Cc1ccccc1NC(=S)N(Cc1cccnc1)Cc1ccccc1Cl` here?
Answer: -8.27%

Question: For `CCOC(=O)C1CCN(Cc2c(F)cccc2Cl)CC1`, which inhibition is on record?
Answer: -1.3%

Question: Which inhibition does the source give for `COc1ccc(C(=O)C2CCCN(C(=O)c3ccc(F)cc3)C2)cc1OC` (stereo not drawn) here?
Answer: -6.1%

Question: With `O=C(Nc1ccc(F)cc1)c1cccnc1` as the molecule, how does the inhibition read?
Answer: -6.59%

Question: For `NC1=NC(c2ccccc2Cl)n2c(nc3ccccc32)N1` (stereo not drawn), which inhibition is on record?
Answer: 4.77%

Question: Which inhibition does the source give for `CCOC(=O)C1=C(C)Nc2nc3ccccc3n2C1c1ccccc1` (stereo not drawn) here?
Answer: -6.62%

Question: Which inhibition does the source give for `NC1=NC(c2ccc(Cl)cc2)n2c(nc3ccccc32)N1` (stereo not drawn) here?
Answer: -5.56%

Question: For `CCn1c2ccccc2c2cc(C3N=C(N)Nc4nc5ccccc5n43)ccc21` (stereo not drawn), which inhibition is on record?
Answer: 6.06%

Question: For `Cc1ccc(C2N=C(N)Nc3nc4ccccc4n32)cc1` (stereo not drawn), which inhibition is on record?
Answer: -13.9%

Question: With `Cc1cccc(C2N=C(N)Nc3nc4ccccc4n32)c1` (stereo not drawn) as the molecule, how does the inhibition read?
Answer: 1.47%

Question: Which inhibition does the source give for `CCCCCOc1ccc(CSCCNC(=S)Nc2ccccc2)cc1` here?
Answer: -18.1%

Question: With `CC(C)CN(C(=O)COC(=O)CSc1ccccc1F)c1c(N)n(Cc2ccccc2)c(=O)[nH]c1=O` as the molecule, how does the inhibition read?
Answer: 4.09%

Question: For `COc1cc(C2/C(=C(\O)c3ccc4c(c3)CC(C)O4)C(=O)C(=O)N2CCN2CCOCC2)cc(OC)c1OC` (stereo not drawn), which inhibition is on record?
Answer: -7.62%

Question: For `CC(C)(C)NC(=O)/C(=C/c1ccccc1F)NC(=O)c1ccc([N+](=O)[O-])cc1`, which inhibition is on record?
Answer: 7.24%

Question: Which inhibition does the source give for `CC(C)NC(=O)NC(=O)CN1C(=O)NC2(CCc3ccccc3C2)C1=O` (stereo not drawn) here?
Answer: -20.4%

Question: Which inhibition does the source give for `C/C=C/C(=O)Nc1nnc(C2CCCCC2)s1` here?
Answer: -12.4%

Question: With `COC(=O)C1CCCCN1C(=O)c1ccc2oc(Cc3ccccc3)nc2c1` (stereo not drawn) as the molecule, how does the inhibition read?
Answer: -3.48%

Question: For `COc1ccccc1CC(=O)NNS(=O)(=O)c1cccc([N+](=O)[O-])c1`, which inhibition is on record?
Answer: -15.1%

Question: With `Oc1ccc(C[C@H]2CNCCN2CC2CCCCC2)cc1` as the molecule, how does the inhibition read?
Answer: -0.4%

Question: For `Oc1ccc(C[C@H]2CNCCN2CCC23CC4CC(CC(C4)C2)C3)cc1`, which inhibition is on record?
Answer: -7.57%

Question: For `Oc1ccc(C[C@@H]2CNCCN2CC2CCCCC2)cc1`, which inhibition is on record?
Answer: -6.54%

Question: For `c1ccc(C[C@H]2CNCCN2CCCCC2CCCCC2)cc1`, which inhibition is on record?
Answer: 1.44%

Question: Which inhibition does the source give for `c1ccc(C[C@H]2CNCCN2CCC23CC4CC(CC(C4)C2)C3)cc1` here?
Answer: 15.7%

Question: With `CCCCN1CCNC[C@H]1Cc1ccc(O)cc1` as the molecule, how does the inhibition read?
Answer: 0.57%

Question: With `Nc1ccccc1SCC(O)Cn1ccc2ccccc21` (stereo not drawn) as the molecule, how does the inhibition read?
Answer: 0.67%

Question: Which inhibition does the source give for `CN1CCN(CCC(=O)Nc2cccc(F)c2)CC1` here?
Answer: -7.12%

Question: For `CCOc1ccc(N(CC(=O)N2CCN(Cc3ccccc3)CC2)S(C)(=O)=O)cc1`, which inhibition is on record?
Answer: 1.84%

Question: Which inhibition does the source give for `COc1ccc(N2CCN(C(=O)c3ccc(CSc4ccccc4)cc3)CC2)cc1` here?
Answer: 3.8%

Question: With `CCC(=O)N1CCc2cc(S(=O)(=O)NCCC(=O)NCc3ccc(F)cc3)ccc21` as the molecule, how does the inhibition read?
Answer: 5.61%

Question: With `CN(C(=O)Cc1c(C(=O)O)n(C)c2ccccc12)c1ccc(Cl)cc1` as the molecule, how does the inhibition read?
Answer: -0.76%

Question: With `CCOC(=O)C1CN(S(=O)(=O)c2ccccc2)C1` as the molecule, how does the inhibition read?
Answer: -1.91%

Question: With `CC(C)CC(NS(=O)(=O)c1cccc(C(=O)O)c1)C(=O)O` (stereo not drawn) as the molecule, how does the inhibition read?
Answer: -4.1%

Question: Which inhibition does the source give for `CSc1cccc(NC(=O)c2ccccc2N(C)S(C)(=O)=O)c1` here?
Answer: 3.99%

Question: With `CCc1nnc(NC(=O)[C@@H](NC(=O)c2ccc(C(C)(C)C)cc2)C(C)C)s1` as the molecule, how does the inhibition read?
Answer: -2.72%

Question: Which inhibition does the source give for `COc1ccc(C(=O)NC(=S)NNC(=O)c2cnccn2)cc1OC` here?
Answer: 31.3%

Question: Which inhibition does the source give for `O=C(NC(=S)NNC(=O)c1cnccn1)c1ccc(Cl)cc1` here?
Answer: 10.3%

Question: For `O=C(NNC(=S)NC(=O)c1cccnc1)c1ccc(F)cc1`, which inhibition is on record?
Answer: 15.9%

Question: For `COc1cc(OC)cc(C(=O)NC(=S)NNC(=O)c2cnccn2)c1`, which inhibition is on record?
Answer: -6.65%

Question: For `COc1cc2oc(=O)cc(C)c2c(OC)c1OC`, which inhibition is on record?
Answer: -3.26%

Question: Which inhibition does the source give for `Cc1ccc(NC(=O)C2CCCN(S(=O)(=O)c3cccs3)C2)cc1` (stereo not drawn) here?
Answer: 3.27%

Question: With `COc1ccc(N2C(N)=NC(N)=NC2(C)C)cc1` as the molecule, how does the inhibition read?
Answer: 2.39%

Question: With `CCOc1ccc(N2C(N)=NC(N)=NC2(C)C)cc1` as the molecule, how does the inhibition read?
Answer: -0.23%

Question: With `COC(=O)c1ccc(CNC(=O)COC(=O)Cc2ccsc2)cc1` as the molecule, how does the inhibition read?
Answer: 8.65%

Question: For `O=C(Nc1ccc(F)cc1)c1sc(Cl)nc1-c1ccccc1`, which inhibition is on record?
Answer: -0.89%

Question: For `O=C(/C=C/c1ccccc1O)c1ccco1`, which inhibition is on record?
Answer: 8.77%

Question: With `O=C(/C=C/c1ccc(Br)cc1)c1ccco1` as the molecule, how does the inhibition read?
Answer: 2.45%

Question: With `COc1ccc(/C=C/C(=O)Oc2ccc(C)cc2)cc1` as the molecule, how does the inhibition read?
Answer: -5.85%

Question: With `Cc1ccc(-c2cc(-c3ccc(C)cc3)[n+](C)o2)cc1` as the molecule, how does the inhibition read?
Answer: -2.37%

Question: Which inhibition does the source give for `CCOc1cccc(CN(C)CC2CCCN(CCc3ccc(Cl)cc3)C2)c1O` (stereo not drawn) here?
Answer: -8.67%

Question: Which inhibition does the source give for `CN(Cc1ccccc1OCCO)CC1CCCN(CCc2ccc(Cl)cc2)C1` (stereo not drawn) here?
Answer: 0.25%

Question: With `O=C(Nc1c(C(=O)N2CCOCC2)cnn1-c1ccccc1)c1cccc(F)c1` as the molecule, how does the inhibition read?
Answer: -2.99%

Question: Which inhibition does the source give for `Cc1ccc2nc(N(CCN3CCOCC3)C(=O)CCS(=O)(=O)c3ccccc3)sc2c1` here?
Answer: 0.17%

Question: For `COc1cnc(-c2ccccn2)[nH]c1=O`, which inhibition is on record?
Answer: -0.99%

Question: For `O=c1[nH]c(-c2ccccn2)nc2ccccc12`, which inhibition is on record?
Answer: -0.6%

Question: Which inhibition does the source give for `O=C(NC1CCCC1)C(c1ccccn1)N(C(=O)c1csnn1)c1ccccc1Br` (stereo not drawn) here?
Answer: 5.15%

Question: For `CCN(CC)CCNC(=O)CNC(=O)c1nn(-c2ccc(OC)c(OC)c2)c(=O)c2ccccc12`, which inhibition is on record?
Answer: -2.16%

Question: For `CC(=O)c1cc(C)ccc1OC(=O)c1ccncc1`, which inhibition is on record?
Answer: -3.27%

Question: Which inhibition does the source give for `CN1CCC2(CC1)N=C(c1ccc(F)cc1)C(=S)N2C(=O)c1ccccc1` here?
Answer: -2.67%

Question: With `CN1CCC2(CC1)N=C(c1ccc(F)cc1)C(=S)N2C(=O)c1ccc(C(C)(C)C)cc1` as the molecule, how does the inhibition read?
Answer: 17.9%

Question: For `O=C(O)c1ccc(S(=O)(=O)Nc2ccc3c(c2)OCCO3)cc1`, which inhibition is on record?
Answer: -5.88%

Question: For `CCCC(=O)Nc1ccc(C(=O)NNC(=O)COc2ccc(Br)c(C)c2)cc1`, which inhibition is on record?
Answer: -2.62%

Question: For `O=c1[nH]cc(-c2ccccc2)c(=O)[nH]1`, which inhibition is on record?
Answer: 2.03%

Question: For `O=c1[nH]cc(O)c(=O)[nH]1`, which inhibition is on record?
Answer: 6.55%

Question: With `COC(=O)CN1C2=NCCCN2c2ccccc21` as the molecule, how does the inhibition read?
Answer: 6.91%

Question: With `Cc1sc2ccccc2[n+]1CC(=O)c1ccccc1` as the molecule, how does the inhibition read?
Answer: -4.52%

Question: With `Cc1sc2cc3c(c(C(=O)c4ccccc4)[n+]2c1C)-c1cccc2cccc-3c12` as the molecule, how does the inhibition read?
Answer: -9.84%

Question: With `O=C(OCc1ccc(COC(=O)c2cccnc2Cl)cc1)c1cccnc1Cl` as the molecule, how does the inhibition read?
Answer: -8.94%

Question: For `CCOc1ccc(OCC(=O)N2CCOCC2)cc1`, which inhibition is on record?
Answer: -0.13%

Question: Which inhibition does the source give for `CCOC(=O)c1cn(CC)c2cc3c(cc2c1=O)OCO3` here?
Answer: 2.61%

Question: With `CCn1cc(C(=O)NCCC(=O)OC)c(=O)c2cc3c(cc21)OCO3` as the molecule, how does the inhibition read?
Answer: 2.1%

Question: Which inhibition does the source give for `CCn1nc(C(=O)N2CCN(Cc3ccc4c(c3)OCO4)CC2)c2ccccc2c1=O` here?
Answer: -11.3%

Question: With `CCn1ccc(=O)c2cc3c(cc21)OCO3` as the molecule, how does the inhibition read?
Answer: -2.2%

Question: With `O=C(Nc1ccccc1C(F)(F)F)N1CCN(c2ccccn2)CC1` as the molecule, how does the inhibition read?
Answer: 5.82%

Question: With `O=C(C1CC(c2ccccc2O)=NO1)N1CCc2ccccc2C1` (stereo not drawn) as the molecule, how does the inhibition read?
Answer: -3.18%
